Source: PubChem BioAssay
Rows were chosen to be rich in hits. Some 2.4% of all compounds tested hit in one or more screens of this group.
PfGluPho inh = PfG6PD (Plasmodium falciparum) enzyme inhibition; PfGluPho enzyme, NADPH resazurin-diaphorase fluorescence; inhibition, % at 20 µM; 0.78% of 350,000 active; AID 504690;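 active = inhibition reaching at least a set limit at 20 µM in the primary screen, cut at about 59% in these data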;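 note: 0% = DMSO wells with substrate and 100% = DMSO wells lacking glucose-6-phosphate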
A3A deaminase = human APOBEC3A DNA deaminase inhibition; P31941; recombinant A3A, FAM/TAMRA ssDNA deamination fluorescence; inhibition, % at 20 µM; 0.41% of 330,000 active; AID 493011;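 active = at least 40% inhibition at 20 µM here, with at most 30% in a related deaminase screen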;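 note: plate controls were A3A with DMSO for no effect and wells lacking A3A enzyme for full effect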
Target sequence (P31941 whole entry, looked up): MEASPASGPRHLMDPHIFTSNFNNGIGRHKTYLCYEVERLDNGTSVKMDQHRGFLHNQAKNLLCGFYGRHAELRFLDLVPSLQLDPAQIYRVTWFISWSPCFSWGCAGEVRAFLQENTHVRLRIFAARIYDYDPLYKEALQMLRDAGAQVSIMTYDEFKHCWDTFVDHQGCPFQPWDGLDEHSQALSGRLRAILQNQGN
PfM18AAP inh = PfM18AAP enzyme inhibition. recombinant PfM18AAP, H-Glu-NHMec fluorogenic cleavage. inhibition, % at 7.35 µM. 1.2% of 290,000 active;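 active = inhibition above the campaign mean inhibition over all tested compounds plus 3 SD, cut at about 28% in these data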;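 note: 0% = plate median of test compound wells and 100% = 2 mM ZnCl2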
CR mimetic SO = lowers age-related superoxide in aged yeast cells. 0.18% of 330,000 active. AID 2690. superoxide response (% of plate mean), % at 10 µM. S. cerevisiae aged cells, superoxide DHE fluorescence; hits give low values;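 active = superoxide response under a set limit, about three screen SD below normal, cut at about 65% in these data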;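 note: yeast aged for seven days with compound at 30 °C before DHE staining; 100% = average MFI of all compound-treated wells on the plate with controls excluded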
APOBEC3G inh = blocks human APOBEC3G single-stranded DNA deamination | Q9HC16 | recombinant A3G, ssDNA deamination FAM/TAMRA fluorescence | inhibition, % at 20 µM | 0.28% of 330,000 active | AID 493012;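 active = inhibition of at least 40% at 20 µM, with no more than 30% in the related APOBEC3A deaminase screen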;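 note: plate controls were DMSO wells with A3G for no effect and wells lacking A3G enzyme for full effect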
Target sequence (Q9HC16 whole entry, looked up): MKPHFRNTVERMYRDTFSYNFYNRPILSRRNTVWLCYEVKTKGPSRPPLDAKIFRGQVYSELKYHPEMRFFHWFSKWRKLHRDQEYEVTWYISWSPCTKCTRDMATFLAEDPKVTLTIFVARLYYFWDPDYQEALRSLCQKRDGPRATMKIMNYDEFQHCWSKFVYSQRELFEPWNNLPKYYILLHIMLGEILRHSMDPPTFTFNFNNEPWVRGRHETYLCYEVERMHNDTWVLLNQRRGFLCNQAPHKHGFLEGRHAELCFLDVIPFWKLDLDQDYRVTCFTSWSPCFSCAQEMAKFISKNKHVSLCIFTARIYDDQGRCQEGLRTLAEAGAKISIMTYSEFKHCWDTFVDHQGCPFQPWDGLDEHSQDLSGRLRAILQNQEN
PfG6PD confirm = confirmation of Plasmodium falciparum G6PD inhibitors; 34% of 2,400 active; AID 504753; shares compounds with PfGluPho inh; recombinant PfGluPho, NADPH-diaphorase-resazurin fluorescence; inhibition, % at 20 µM;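 active = inhibition of at least 50% at 20 µM in any single replicate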;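 note: 0% = DMSO with substrate and 100% = DMSO lacking glucose-6-phosphate substrate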
Diaphorase 10uM = counter-screen for P. falciparum G6PD inhibitors: diaphorase inhibitors, oxidizers; shares compounds with PfGluPho inh; inhibition, % at 20 µM; 39% of 820 active; diaphorase-coupled resazurin reduction, fluorescence, NADPH 10 uM;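 active = average inhibition reaching 50% or more with the compound at 20 µM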;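 note: resorufin red fluorescence formed as diaphorase reduces resazurin using NADPH; 0% = DMSO with enzyme and 100% = DMSO without enzyme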
Diaphorase 30uM = diaphorase inhibition or oxidation at 30 uM NADPH | shares compounds with PfGluPho inh | Diaphorase/resazurin coupled assay, resorufin fluorescence | inhibition, % at 20 µM | 29% of 820 active | AID 504863;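 active = inhibition averaging 50% or more, tested at 20 µM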;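 note: 0% = DMSO with enzyme and 100% = DMSO wells lacking diaphorase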
* marks the source's active call; other numbers are inactive results; / = not tested or not shown.

SMILES	PfGluPho inh	A3A deaminase	PfM18AAP inh	CR mimetic SO	APOBEC3G inh	PfG6PD confirm	Diaphorase 10uM	Diaphorase 30uM
COc1cc(N)c2ncccc2c1SC	65.6*	/	/	/	/	61.7*	-9.3	8.1
CC(C)(C)NC(=O)NC(=O)CSc1nnc(COc2ccccc2Cl)o1	13.5	5.1	1.1	105.6	1.9	/	/	/
CSCCC(NC(=O)c1cccc(S(=O)(=O)N2CCN(C(C)=O)CC2)c1)c1nc2ccccc2[nH]1 (stereo unspecified)	-16.6	/	/	/	/	/	/	/
N=c1c(C(=O)NC2CCCCC2)cc2c(=O)n3ccccc3nc2n1Cc1ccc(F)cc1	15.5	-9.8	-2.7	104.8	-10.2	/	/	/
Cc1cc(-c2ccc(C(C)C)c(S(=O)(=O)Nc3cc(C)on3)c2)on1	6.0	4.6	-17.3	115.6	7.4	/	/	/
C=C1C(=O)C23CCC4C(C)(C(=O)OC)CCCC4(C)C2CCC1(O)C3 (stereo unspecified)	57.0	/	/	/	/	/	/	/
CCC1=[N+](CC(=O)c2ccc(C)cc2)CCn2c(C)ccc21	0.3	-3.2	-6.0	93.6	-1.5	/	/	/
CCOc1cc(NCc2ccccc2)c2ncn(C(C)C)c2c1	65.8*	-4.0	/	138.1	-9.9	48.3*	8.2	-3.0
COc1ccc(C(=O)Nc2nc3ccccc3s2)c(OC)c1	76.1*	2.1	1.7	86.3	-1.3	12.8	/	/
CC(C)(C)OC(=O)C[C@H]1C/C=C\C[C@@H](CC(=O)NCCO)C(=O)N[C@H](Cc2ccccc2)COC1=O	19.2	-4.6	/	105.2	-7.1	/	/	/
Cc1ccc2nc(SCC(=O)c3ccc(Cl)s3)[nH]c2c1	61.5*	0.7	3.7	100.8	-6.3	4.7	/	/
COc1ccc(-n2cnc(=S)[nH]c2=S)cc1	74.5*	/	/	/	/	7.5	/	/
Cc1onc(-c2c(F)cccc2Cl)c1C(=O)ONC(=O)c1ccco1	-1.6	-3.6	6.1	100.2	-12.0	/	/	/
CCCc1nc(SCC(=O)c2ccccc2)c2c(=O)n(C)c(=O)n(C)c2n1	71.1*	-0.8	-2.4	103.5	-7.4	24.1	/	/
CCOC(=O)N/N=C/c1cc(OC)c(O)c(OC)c1	2.7	-1.7	10.7	91.8	-3.2	/	/	/
Cc1ccc2nc3c(cc(S(=O)(=O)c4ccccc4)c(=N)n3C3CCCC3)c(=O)n2c1	69.3*	/	/	/	/	34.2	/	/
O=C(CCl)N(O)c1ccc(C=Cc2ccccc2)cc1	62.1*	/	/	/	/	-5.5	/	/
O=C(CSc1ccccc1C(=O)NCc1ccccc1)NC1CCCCCCC1	2.1	4.2	2.3	97.5	-8.7	/	/	/
O=C(COC(=O)c1ccccc1NC(=O)c1ccccc1)c1cccc([N+](=O)[O-])c1	11.5	0.0	1.5	107.0	-3.1	/	/	/
O=C1C=CC(=O)N1Cc1ccccc1	71.1*	7.2	-129.0	97.1	16.8	-15.6	/	/
COc1ccc(NC(=O)c2nc3ccccc3s2)cc1	78.6*	-2.2	-7.0	71.8	-5.5	16.0	/	/
CCn1c(=O)n(CC)c2cc(N3CCCC3)c(NC(=O)c3cccc(C)c3)cc21	71.4*	0.2	27.1	92.7	-3.7	83.7*	-9.7	8.9
O=c1ccn(-c2cccc(C(F)(F)F)c2)nc1-c1ccn(-c2ccccc2)n1	90.7*	-3.1	-9.3	119.6	-6.1	72.6*	65.8*	55.3*
CC/C(=N\Nc1ccc([N+](=O)[O-])cc1)c1ccccc1	73.8*	3.7	7.2	96.2	-7.0	-15.3	/	/
CC(Sc1nnc(-c2cccnc2)n1N)C(=O)Nc1ccc2c(c1)OCCO2 (stereo unspecified)	-10.7	-0.1	/	/	-3.5	/	/	/
SMILES	PfGluPho inh	A3A deaminase	PfM18AAP inh	CR mimetic SO	APOBEC3G inh	PfG6PD confirm	Diaphorase 10uM	Diaphorase 30uM
CC1(OC(=O)C2CCCC2)C(=O)C=C2C=C(c3ccsc3)N(C3CCCCC3)C=C2C1=O (stereo unspecified)	42.0	-0.8	/	93.9	3.5	/	/	/
Cc1cccc(OCCC(=O)NCC(=O)Nc2cccc(C)c2C)c1	104.8*	7.9	-5.2	103.9	-4.8	91.4*	80.6*	67.0*
COc1ccc([N+](=O)[O-])cc1/C=N/NC(=O)/C(=C\c1cccs1)NC(=O)c1ccccc1	99.1*	0.7	-4.0	94.2	2.1	82.3*	85.5*	69.7*
O=C(CN(C(=O)CCC(=O)Nc1ccccn1)C1CCCC1)NCc1ccc(F)cc1	0.3	1.1	-1.2	102.3	-13.7	/	/	/
COC(=O)c1cc(OC)c(OC)cc1N=CC1=C(O)CC(C)(C)CC1=O	22.2	1.2	-5.4	102.2	-0.3	/	/	/
CC[n+]1c(/C=C(\C)OC)sc2ccccc21	17.0	-2.1	23.1	/	-5.3	/	/	/
COc1ccc(-n2nnnc2SCC(N)=O)cc1	-0.3	5.5	-8.8	92.3	-1.0	/	/	/
CCOC(=O)C1=C(C)Nc2nc(=S)[nH]n2C1c1ccc(Cl)cc1 (stereo unspecified)	60.6*	0.8	14.7	/	27.8	19.1	/	/
O=C1Nc2ccccc2C(=O)C1(Cl)Cc1ccccc1 (stereo unspecified)	69.5*	2.4	17.4	86.5	17.1	66.4*	-1.7	-6.0
COc1ccc(N2C(=S)N(C(=O)c3ccccc3)C(=Nc3ccccc3)C2=Nc2ccccc2)cc1	64.2*	-2.1	4.2	110.0	-6.7	31.3	/	/
COc1ccc(C(=O)/C=C2\Sc3ccccc3N2C)cc1	94.6*	-3.0	18.7	122.8	0.1	47.7*	55.3*	30.8
CCn1c(=O)c(-[n+]2ccccc2)c(O)c2ccccc21	38.0	-1.6	-0.8	99.6	-1.8	/	/	/
CCc1ccc(S(=O)(=O)NC(=S)NC2CCCCC2)cc1	-21.9	-2.7	-9.8	97.0	3.2	/	/	/
Cc1[nH]c2ccccc2c1/C=C(\C#N)C(=O)NCC1CCCO1 (stereo unspecified)	8.9	1.6	-3.8	98.7	-2.0	/	/	/
O=C(Nc1cccc(Br)c1)c1cc2ccccc2o1	97.2*	2.8	12.0	127.7	1.5	33.6	/	/
COc1cc(/C=N/NC(=O)c2nonc2C)ccc1O	-1.8	-8.4	6.2	106.6	-9.7	/	/	/
CCOC(=O)c1cnc(-c2ccccc2)nc1C(F)(F)F	14.4	-0.2	1.0	107.8	-2.8	/	/	/
COc1cccc(/C=N/c2nc3ccccc3[nH]2)c1O	3.8	-3.9	-1.9	94.7	-4.9	/	/	/
O=C(CCn1cccn1)Nc1ccc2c(c1)OCCO2	-5.1	-0.5	2.5	96.9	2.9	/	/	/
